This passage reports outcome and AC50 results from PubChem BioAssay (EPA / NIEHS).

Experiment [1] is described as follows: CCTE_Shafer_MEA_acute_LDH: CCTE's Lactate Dehydrogenase Assay for Cytotoxicity in the Neural Acute Assay, Shafer Lab (AID 2284086; active means hit-call score of the fitted dose curve at least 0.9, where 1 is the maximum;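 further: active means LDH release rises above DMSO vehicle level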). An outline of the steps:
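LDH released during 40 min compound exposure of primary rat cortical cultures, quantified by absorbance at 490 nm in collected medium. Fitting direction positive versus DMSO vehicle.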

Experiment [2] is described as follows: CCTE_Shafer_MEA_dev_AB: CCTE's Alamar Blue Assay for Cytotoxicity in the Neural Network Formation Assay, Shafer Lab (AID 2284083; active means hit-call score of the fitted dose curve at least 0.9, where 1 is the maximum;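 further: resazurin reduction fluorescence as viability of cultured neurons; twelve days of exposure from plating with re-dosing on DIV 5 and 9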). An outline of the steps:
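Resazurin fluorescence, relative to DMSO, gauges viability after twelve days of exposure that began at plating of rat cortical neurons (1.5 x 10^5 cells/well, 48-well MEA); treatment renewed with full medium exchange on DIV 5 and 9.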

A short description of experiment [3]: CCTE_Shafer_MEA_dev_mutual_information_norm: CCTE's Neural Network Formation Assay for Mutual Information Normalization, Shafer Lab (AID 2284091).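 On AC50: mutual information between electrodes summarised as area under curve across four recording days; potency is for a decrease in mutual information relative to DMSO.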 The essentials:
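Shared information across electrodes, tracked on days 5, 7, 9 and 12 of network development and collapsed as trapezoidal area under the curve. Rat cortical cultures were treated continuously from plating, with treatment renewed at feeds on DIV 5 and 9; DMSO baseline, negative-direction fit.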

Experiment [4] can be described thus: CCTE_Shafer_MEA_dev_correlation_coefficient_mean: CCTE's Neural Network Formation Assay for Mean Correlation Coefficient, Shafer Lab (AID 2284093).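 On AC50: well mean pairwise spike train correlation integrated as AUC over recording days 5 to 12; potency fitted for loss of correlation relative to DMSO vehicle wells.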 An outline of the steps:
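Primary rat cortical neurons on PEI-coated 48-well MEA plates (16 electrodes/well) were exposed from plating day 0 through DIV12, with compound renewed at DIV5 and 9. Pairwise spike correlations were averaged per well; trapezoidal AUC across DIV5, 7, 9, 12.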

Experiment [5] can be described thus: IUF_NPC1b_proliferation_BrdU_72hr: Leibniz Research Institute for Environmental Medicine (IUF) 72-hour Neural Progenitor Cell Bromodeoxyuridine (BrdU) Proliferation Assay (NPC1b) (AID 2284207). The essentials: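 Human fetal cortex-derived (GW 16-19) neural progenitor spheres, 0.25-0.35 mm, one per well in EGF/FGF proliferation medium, exposed to compound for 72 h at 37C, pH 7.2-7.6. BrdU incorporation over the final 16 h read by luminescence ELISA, relative to DMSO.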

Experiment [6] in a line: IUF_NPC1a_proliferation_area_72hr: Leibniz Research Institute for Environmental Medicine (IUF) 72-hour Neural Progenitor Cell Proliferation Area Assay (NPC1a) (AID 2284208). An outline of the steps:
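Spheres of 0.3 mm are plated singly in growth-factor medium and exposed from day 0. After three days at 37C and 5% CO2, sphere area is measured by phase contrast imaging, with activity referenced to DMSO.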

The nature of experiment [7]: IUF_NPC1_viability_72hr: Viability Assessment at 72 hours in the Leibniz Research Institute for Environmental Medicine (IUF) Neural Progenitor Cell Proliferation Assay (NPC1) (AID 2284209). An outline of the steps:
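Viability was measured by resazurin-to-resorufin fluorescence (alamar blue) after 72 h of continuous exposure without compound renewal. Each well held one hNPC sphere (gestational week 16-19 fetal cortex, 0.25-0.35 mm) cultured in EGF/FGF proliferation medium at 37C and pH 7.2-7.6.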

Experiment [8] in a line: CCTE_Mundy_HCI_Cortical_Synap_Neur_Matur_BPCount: CCTE's Synaptogenesis and Neurite Maturation Assay in rat cortical cells for Branch Point Count, Mundy Lab (AID 2284211). The essentials:
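HCI read-out of branch points from MAP2/synaptophysin/Hoechst immunofluorescence; rat cortical cultures, AraC DIV 5, dosing DIV 7, fixed DIV 12; fit in positive direction vs DMSO baseline.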

Experiment [9] can be described thus: CCTE_Mundy_HCI_Cortical_NOG_NeuriteLength: CCTE's Neurite Outgrowth Assay in rat cortical cells for Neurite Length, Mundy Lab (AID 2284213).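 Further: neurites imaged about 48 to 50 h after chemical exposure began.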 The essentials: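 First, rat primary cortical cells were plated and, 2 h later, given test chemical as a 1/10 dilution. Finally, βIII-tubulin immunostaining enabled automated imaging of neurite length.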
The nature of experiment [10]: CCTE_Mundy_HCI_Cortical_Synap_Neur_Matur_NeuriteLength: CCTE's Synaptogenesis and Neurite Maturation Assay in rat cortical cells for Neurite Length, Mundy Lab (AID 2284214). The essentials: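 Neurite length quantified by automated high-content imaging of MAP2, synaptophysin and Hoechst staining. Rat cortical cells received chemical from DIV 7 to DIV 12 […], glial growth arrested by AraC at DIV 5; DMSO baseline.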

Experiment [11] is described as follows: CCTE_Mundy_HCI_Cortical_Synap_Neur_Matur_NeuriteSpotCountPerNeuron: CCTE's Synaptogenesis and Neurite Maturation Assay in rat cortical cells for Neurite Spot Count per Neuron Count, Mundy Lab (AID 2284215). An outline of the steps:
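Rat cortical primary cultures; AraC DIV 5 to arrest glia; dosing + media change DIV 7; fixed DIV 12. Anti-MAP2/anti-synaptophysin, Hoechst nuclei; HCI puncta count per neuron, positive fitting direction vs DMSO.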

Experiment [12] can be described thus: CCTE_Mundy_HCI_Cortical_Synap_Neur_Matur_SynapseCount: CCTE's Synaptogenesis and Neurite Maturation Assay in rat cortical cells for Synapse Count, Mundy Lab (AID 2284218). The essentials: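 High-content imaging of synaptophysin puncta per MAP2-positive neuron (Hoechst nuclei) in rat cortical cells exposed DIV 7–12 after glial arrest with AraC at DIV 5; decrease relative to DMSO scored.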

Experiment [13] can be described thus: CCTE_Mundy_HCI_Cortical_Synap_Neur_Matur_NeuriteCount: CCTE's Synaptogenesis and Neurite Maturation Assay in rat cortical cells for Neurite Count, Mundy Lab (AID 2284222).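 On outcome: exposure from day 7 to day 12 in vitro with readout at day 12.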 An outline of the steps: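 Rat cortical neurons, 96-well; AraC DIV 5; chemical + media change DIV 7; end DIV 12. Fix PFA/Hoechst, anti-MAP2 + anti-synaptophysin IF. HCI neurite count vs DMSO baseline.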

The nature of experiment [14]: UKN2_HCS_IMR90_neural_migration: University of Konstanz (UKN) Leist Lab Neural Crest Cell Migration Assay in human induced IMR90 Pluripotent Stem Cells (UKN2) (AID 2284204). Conditions: actives raise or lower the signal. An outline of the steps:
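High-content imaging of calcein-AM and Hoechst stained cells quantifies migration into a stopper-defined gap after 24 h compound exposure. Neural crest cells from IMR90 iPSC migrated 24 h in EGF/FGF N2-S medium before dosing; DMSO baseline.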

The nature of experiment [15]: CCTE_Mundy_HCI_Cortical_Synap_Neur_Matur_NeuriteSpotCountPerNeuriteLength: CCTE's Synaptogenesis and Neurite Maturation Assay in rat cortical cells for Neurite Spot Count per Neurite Length, Mundy Lab (AID 2284210). The essentials: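 Synaptophysin spots per unit neurite length, measured by automated imaging of MAP2/synaptophysin/Hoechst-stained neurons. Cultures from rat cortex received chemical at DIV 7 with media change through DIV 12; glial growth arrested by AraC at DIV 5; DMSO baseline.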

Experiment [16] can be described thus: UKN4_HCS_LUHMES_neurite_outgrowth: University of Konstanz (UKN) Leist Lab Neurite Outgrowth Assay in human LUHMES cells (UKN4) (AID 2284206). Particulars: actives raise or lower the signal. The essentials:
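After 24 h compound treatment beginning shortly after replating of 2-day-differentiated LUHMES cells, calcein-AM and H-33342 live staining allowed high-content imaging of neurite area and viability. Fitted bidirectionally against DMSO.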

Experiment [17] can be described thus: TAMU_PeakParms_SingleDonor1434_Chronotropy: Texas A&M University (TAMU) 1.5-hr Human Induced Pluripotent Stem Cell (iPSC)-derived Cardiomyocytes Calcium (Ca+2) Flux Assay for Cardiotoxicity: Chronotropy (changes in peak frequency) (AID 2284217). Particulars: actives raise or lower the signal. The essentials:
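Beat rate, as mean Ca2+-flux peak frequency, was read from donor 1434 iPSC cardiomyocytes 90 min after exposure to 0.2–100 uM test chemical (0.5% DMSO). Wells that stopped beating were excluded; EC05 from bidirectional DMSO-referenced fitting.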

Usually AC50 stands for the concentration at which the activity in the assay is half-maximal.

The structures appear in SMILES notation. Values joined by “and” are separate entries in the source; they are usually repeats but may differ in a detail not shown here. Equal values may be shown once. Inconclusive results are not listed. Active and inactive are the calls of the source. How the source made its calls, unless noted: active means hit-call score of the fitted dose curve at least 0.9, where 1 is the maximum; inactive means score below 0.9.

As for `C#CCOS(=O)OC1CCCCC1Oc1ccc(C(C)(C)C)cc1` (stereo not drawn), the outcome in experiment [1] was inactive.
For `CCCN(CCC)c1c([N+](=O)[O-])cc(S(N)(=O)=O)cc1[N+](=O)[O-]`, the compound was called inactive in experiment [1].
On to `COP(=S)(OC)Oc1nc(Cl)c(Cl)cc1Cl`, for which the outcome in experiment [2], in experiment [1], in experiment [3], in [4], in experiment [5] and in experiment [6] was inactive. For the same compound, the compound was classed as inactive in experiment [7]. For the same compound, the AC50 was 24.8 µM (active) in [8]; 23.1 µM (active) in experiment [9]; 25.9 µM (active) in experiment [10]; 20.7 µM (active) in experiment [11]; 22.4 µM (active) in experiment [12]; 27.9 µM (active) in experiment [13].
Regarding `CO/C=C(/C(=O)OC)c1ccccc1Oc1cc(Oc2ccccc2C#N)ncn1`, the AC50 in [2] was 1.73 µM (active) and 2.19 µM (active); in [3], 1.11 µM (active) and 985 nM (active); in experiment [4], 1.57 µM (active) and 574 nM (active); in experiment [6], 60.2 µM (active); in experiment [15] it was 5.11 µM (active); in experiment [8], 3.25 µM (active). Besides, the AC50 in [9] is 2.58 µM (active); in experiment [10], 3.56 µM (active); in experiment [11] it was 2.75 µM (active); in [12] it was 3.62 µM (active); in [13], 4.78 µM (active). In addition, the result in experiment [1], in experiment [14], in [5] and in experiment [7] was inactive.
Take `CCCCNC(=O)n1c(NC(=O)OC)nc2ccccc21`: the result in experiment [2], in [3], in experiment [15], in [11], in experiment [12] and in experiment [13] was inactive. The AC50 in [4] was 15000 nM (active); in experiment [14], 10 µM (active); in experiment [16] it was 7.73 µM (active); in [8], 15 µM (active); in experiment [9], 11.1 µM (active); in experiment [10] it was 15 µM (active).
With `CN(C)C(=S)SSC(=S)N(C)C`, the half-maximal activity concentration (AC50) was 12 nM (active) in [2]; 6.69 nM (active) in experiment [3]; 9.07 nM (active) in experiment [4]; 1.72 µM (active) in experiment [14]; 50.1 µM (active) in experiment [5]; 67.2 µM (active) in experiment [6]. Also, the AC50 is 74.6 µM (active) in experiment [7]; 0.0765 µM (active) in experiment [15]; 0.0767 µM (active) in experiment [8]; 0.0588 µM (active) in experiment [9]; 0.0549 µM (active) in [10]; 0.0745 µM (active) in experiment [11]. The AC50 was 0.0587 µM (active) in experiment [12] and 0.0585 µM (active) in [13].
In the case of `CC(Oc1ccc(Cl)cc1Cl)C(=O)O` (stereo not drawn), the compound was classed as inactive in experiment [1].
On the same count and under the same terms, as for `N#CC(CCc1ccc(Cl)cc1)(Cn1cncn1)c1ccccc1` (stereo not drawn), the entry is “inactive”; as for `COC(=O)C(C)Oc1ccc(Oc2ccc(Cl)cc2Cl)cc1` (stereo not drawn), “inactive”.
Consider `Cc1c(F)c(F)c(COC(=O)C2C(/C=C(\Cl)C(F)(F)F)C2(C)C)c(F)c1F` (stereo not drawn), for which the AC50 in experiment [2] was 17400 nM (active); in experiment [3], 302 nM (active); in experiment [4], 610 nM (active).
As to `Oc1ccccc1-c1ccccc1`, in experiment [17], the AC50 was 45.1 µM (active).
For `CCCCNC(=O)OCC#CI`, the concentration at half-maximal activity (AC50) in [2] is 3.1 µM (active) and 1.55 µM (active); in experiment [3] it was 1.81 µM (active) and 1.09 µM (active); in experiment [4], 3.8 µM (active) and 1.05 µM (active). Besides, the result in experiment [1] and in experiment [17] was inactive.
